In general, AC50 refers to the concentration at which the activity in the assay is half-maximal.

SMILES strings stand for the structures. The source made the active and inactive calls. The calls were made as follows: active = hit-call score of the fitted dose curve at least 0.9, where 1 is the maximum; inactive = score below 0.9.

For 40 compounds, outcome and AC50 results are on record in PubChem BioAssay (EPA / NIEHS).

E-selectin (Homo sapiens), sequence (P16581 whole entry, looked up): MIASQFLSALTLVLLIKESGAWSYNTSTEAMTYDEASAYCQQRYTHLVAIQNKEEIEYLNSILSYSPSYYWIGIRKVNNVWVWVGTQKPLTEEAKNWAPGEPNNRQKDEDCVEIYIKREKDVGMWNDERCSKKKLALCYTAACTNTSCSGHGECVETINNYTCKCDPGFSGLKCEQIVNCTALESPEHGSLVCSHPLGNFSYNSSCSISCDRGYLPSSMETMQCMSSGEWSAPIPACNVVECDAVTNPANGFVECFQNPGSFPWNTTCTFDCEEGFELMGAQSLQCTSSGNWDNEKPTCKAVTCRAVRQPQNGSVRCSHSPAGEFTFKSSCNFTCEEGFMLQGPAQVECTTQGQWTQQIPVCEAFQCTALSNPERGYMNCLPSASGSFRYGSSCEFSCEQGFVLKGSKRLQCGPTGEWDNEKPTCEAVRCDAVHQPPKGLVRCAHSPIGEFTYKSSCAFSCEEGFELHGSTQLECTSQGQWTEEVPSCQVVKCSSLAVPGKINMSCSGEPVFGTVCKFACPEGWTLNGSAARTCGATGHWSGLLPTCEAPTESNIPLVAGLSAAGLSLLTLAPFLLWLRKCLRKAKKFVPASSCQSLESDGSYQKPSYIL

Read-out in the test: E-selectin (Homo sapiens) (UniProt P16581)
Briefly: BSK_3C_Eselectin: BioMAP Diversity Plus: 3C Assay for Eselectin Biomarker Activity (AID 2283015). Conditions: primary human endothelial cells (HUVEC); actives raise or lower the signal. On the procedure: BSK_3C is a cell-based, multiplexed-readout assay that uses umbilical vein endothelium, a human vascular primary cell, with measurements taken at 24 hours after chemical dosing in a 96-well plate.BSK_3C_Eselectin is an assay component measured in the BSK_3C assay. It measures E-selectin antibody related to regulation of gene expression using ELISA technology.Data from the assay component BSK_3C_Eselectin was analyzed into 1 assay endpoint. This assay endpoint, BSK_3C_Eselectin, was analyzed with bidirectional fitting relative to DMSO as the negative control and baseline of activity. Using a type of binding reporter, gain or loss-of-signal activity can be used to understand changes in the signaling as they relate to the gene SELE. Furthermore, this assay endpoint can be referred to as a primary readout, because this assay has produced multiple assay endpoints where this one serves a signaling function. To generalize the intended target to other relatable targets, this assay endpoint is annotated to the cell adhesion molecules intended target family, where the subfamily is selectins.
The levels of cell surface (or secreted, indicated by the prefix "s") biomarker endpoints were measured by ELISA. Overt cytotoxicity to cells in confluent adherent cultures (all systems other than the BT system) was assessed by measuring total protein levels using sulforhodamine B (SRB) staining in parallel cultures at the time of biomarker measurements, indicated as SRB endpoints. For proliferation assays for adherent cell types, individual cell types are cultured at sub-confluence and relative cell numbers quantified by SRB staining at time points optimized for each system (48 h: 3C and CASM3C systems; 72 h: BT and HDF3CGF systems; 96 h: SAg system). SRB was performed by staining cells with 0.1% SRB after fixation with 10% TCA and reading wells at 560 nm.Viability and proliferation of PBMC (T cells) was quantified by Alamar Blue reduction for the SAg and BT systems. For PBMC viability (referred to as PBMC Cytotoxicity within the assay endpoint names), cells were plated (75,000/well in a 96-well plate) and then chemical samples added for 1 h before addition of activators, SEB and TSST-1 (20 ng/mL final concentration each). Cells were incubated for 90 h. Then, Alamar Blue (20 uL/well) (Invitrogen, Cat DAL1100) was added for 6 h, and the plates were read with a fluorescence microplate reader at 546/580 nm (excitation/emission). For PBMC proliferation, cells were plated and activated as above but incubated for only 16 h prior to addition of Alamar Blue. Plates were read after 6 h.
On to `O=C1CCC(N2C(=O)c3ccccc3C2=O)C(=O)N1` (stereo not given), for which the result was inactive.

With `O=C(NS(=O)(=O)/C=C/c1ccccc1)c1ccc(F)cc1Cl`, the outcome was inactive.

For the compound `O=C1CCCCCN1`, the result was inactive.

For the compound `CC(C)=CCCC(C)=CC=O`, the result was inactive.

Consider `Cn1c(=O)c2c(ncn2C)n(C)c1=O`, for which the outcome was inactive.

For the compound `CCc1cc(SCc2sc(-c3ccc(C(F)(F)F)cc3)nc2CN2CCN(c3ccc(OC)cc3)CC2)ccc1OCC(=O)O`, the AC50 was 15.2 µM (active).

For the compound `Oc1ccc2c(c1)-c1ccccc1C2`, the outcome was inactive.

For `CCOc1cccc(-n2cc(C(=O)N3CCN(c4cc(C(=O)O)c5ccccc5c4)CC3)nc2-c2ccc(C)cc2)c1`, the result was inactive.

`Fc1ccccc1[C@@H](F)COC1CCC(Nc2ncnc3[nH]ncc23)CC1` (stereo not given in full): the outcome was inactive.

`COc1cccc(-c2ccc(/C=C\CN3CCCCCC3)cc2Cl)c1`: the concentration at half-maximal activity (AC50) was 28.6 µM (active).

In the case of `CCn1nc(Cc2ccccc2)cc1C1CCN(C[C@H]2C[C@H](N(C)[C@@H](C(=O)O)C(C)C)C[C@@H]2c2cccc(F)c2)CC1`, the outcome was inactive.

Turning to `Cc1ccc(C)c(O)c1`, the result was inactive.

Turning to `Cn1c(=O)cc(Oc2ccc(F)cc2F)c2cnc(NCC(C)(C)O)nc21`, the result was inactive.

Turning to `CC(C)CCO`, the outcome was inactive.

`Cc1c(-c2cccnc2)c2ccccc2n1CCCCC(=O)O`: the outcome was inactive.

In the case of `CC(C)CCCCCCOC(=O)c1ccc(C(=O)OCCCCCCC(C)C)c(C(=O)OCCCCCCC(C)C)c1`, the outcome was inactive.

Take `CNS(=O)(=O)c1cc(C(=O)N2CCC(CCN3C4CCC3CC(n3c(C)nc5ccccc53)C4)(c3cccc(F)c3)CC2)c(Cl)cc1F` (stereo not given): the result was inactive.

As to `CN(C)c1ccc(N=NS(=O)(=O)O)cc1`, the result was inactive.

With `CCCCCCCCO`, the outcome was inactive.

Regarding `CCN(C(=O)c1cc(C)cc(OC[C@H](C)Nc2ccncc2)c1)C(C)C`, the result was inactive.

As to `O=C(O)c1cccc(Oc2ccccc2)c1`, the outcome was inactive.

As to `Clc1nc(Cl)c(Cl)c(Cl)c1Cl`, the result was inactive.

`CN(C)c1ccc(Cc2ccc(N(C)C)cc2)cc1`: the outcome was inactive.

For the compound `CC[C@H]1CC[C@H](NCc2cc3c(cc2OC)[C@H]2C[C@H]2C(=O)N3C)[C@H](c2ccccc2)N1`, the result was inactive.

Regarding `COCCOCCOCCOC`, the outcome was inactive.

Consider `O=C(O)c1cccc(N(Cc2cccnc2)c2ccc(OC(F)F)c(OC(F)F)c2)c1`, for which the outcome was inactive.

Regarding `Cn1cnc([N+](=O)[O-])c1Sc1ncnc2nc[nH]c12`, the outcome was inactive.

On to `Nc1nc2ncc(CNc3ccc(C(=O)N[C@@H](CCC(=O)O)C(=O)O)cc3)nc2c(=O)[nH]1`, for which the outcome was inactive.

As to `CCC(C)(C)C(=O)O[C@H]1C[C@@H](C)C=C2C=C[C@H](C)[C@H](CC[C@@H]3C[C@@H](O)CC(=O)O3)[C@H]21`, the half-maximal activity concentration (AC50) is 30.2 µM (active).

With `O=C1OC(=O)C2C3C=CC(C3)C12` (stereo not given), the result was inactive.

On to `NC(=O)NO`, for which the result was inactive.

Turning to `Cc1ccc(O)cc1`, the result was inactive.

With `Cc1ccc(N)cc1O`, the result was inactive.

`COCCOc1cc2cc(C(=O)NC3CCN(C(C)C)CC3)n(CC(=O)Nc3ccc(Cl)cn3)c2cn1`: the result was inactive.

Regarding `CC(C)=CCC/C(C)=C/CO`, the result was inactive.

Regarding `C1=CCCC=CCCC=CCC1`, the outcome was inactive.

In the case of `CCOCCO`, the outcome was inactive.

Turning to `CC(C)CCCCCCCOC(=O)CCCCC(=O)OCCCCCCCC(C)C`, the result was inactive.

Regarding `CCCCCCCCCCCCc1ccccc1`, the result was inactive.

On to `Cc1[nH]cnc1C[C@H]1CCc2c(C)c3ccccc3n2C1=O`, for which the result was inactive.
